# Data reported in PubChem BioAssay AID596 (National Center for Advancing Translational Sciences (NCATS), 2007).
# Where “and” joins values, the source holds several entries; their conditions need not be identical. Equal entries are not always repeated. Screen size: about 71,000 compounds; about 1,400 (2%) were called active. Another 3% or so got no clear call; they are omitted. The call rests on the fitted dose curve; in most records, active means well fitted curve in the direction sought with a large enough effect; inconclusive means small, poorly fitted or top-dose-only effect; inactive means no such curve, though single readings can be large or run the other way. The entries come from a sample that favours actives as a whole. Entries that show only a call come without a potency. Some structures have more than one record in an assay (separate samples or runs), and their calls can disagree.
# Target: Microtubule-associated protein tau (Homo sapiens) (UniProt P10636)
# Assay: qHTS Assay for Tau Filament Binding;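 further: actives lower thioflavin S fluorescence by blocking filaments or displacing dye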
# Details: recombinant tau filaments, thioflavin S fluorescence, 15 h; series mostly up to 57.1 µM
# Excerpt: NIH Molecular Libraries Screening Centers Network [MLSCN]
# NIH Chemical Genomics Center [NCGC]
# Assay Provider: Jeffrey A. Kuret, Ohio State University
# Tau monomers form filaments in vitro in the presence of anionic detergents or fatty acids. The dye Thioflavine S (ThS) binds to tau filaments and upon binding, increases in fluorescence several fold. Small molecules that displace ThS binding or prevent filament binding are identified by a reduction in ThS fluorescence. This assay used histidine-tagged, recombinant human tau protein containing the products of exons 2, 3, and 10 that was provided by Jeff Kuret, Ohio State University. To form filaments, 1 uM tau was incubated with 30 uM sodium octadecylsulfate (ODS) in reagent buffer (10 uM thioflavine S, 5 mM 1,4-dithioerythreitol (DTT), 100 mM sodium chloride, 10 mM HEPES pH 7.4) for 15 hrs at 37 C.
# NCGC Assay Protocol Summary:
# Assay Steps. Two uL/well of 2 uM tau in reagent buffer (10 uM thioflavine S, 5 mM DTT, 100 mM sodium chloride, 10 mM HEPES pH 7.4) was dispensed into solid black 1536-well plates. Twenty-three nL compound was transferred to the assay plate after which 2 uL/well of 60 uM ODS in reagent buffer was dispensed for a final assay volume of 4 uL /well. Following 15 hours of incubation at 37 C, fluorescence was detected by an Envision (Perkin Elmer) using 450/8 nm excitation and 510/23 nm emission.
# Keywords: NIH Roadmap, MLSCN, MLI, MLSMR, qHTS, NCGC, Alzheimer's disease, Neurofibrillary lesions, tau, tubulin assembly, microtubule stability, cytoskeletal integrity, fibrillization, thioflavin dyes, Amyloidgenic
# Potency means the concentration at half of the fitted maximal effect.
# Chain of Microtubule-associated protein tau (Homo sapiens) (P10636 whole entry, looked up): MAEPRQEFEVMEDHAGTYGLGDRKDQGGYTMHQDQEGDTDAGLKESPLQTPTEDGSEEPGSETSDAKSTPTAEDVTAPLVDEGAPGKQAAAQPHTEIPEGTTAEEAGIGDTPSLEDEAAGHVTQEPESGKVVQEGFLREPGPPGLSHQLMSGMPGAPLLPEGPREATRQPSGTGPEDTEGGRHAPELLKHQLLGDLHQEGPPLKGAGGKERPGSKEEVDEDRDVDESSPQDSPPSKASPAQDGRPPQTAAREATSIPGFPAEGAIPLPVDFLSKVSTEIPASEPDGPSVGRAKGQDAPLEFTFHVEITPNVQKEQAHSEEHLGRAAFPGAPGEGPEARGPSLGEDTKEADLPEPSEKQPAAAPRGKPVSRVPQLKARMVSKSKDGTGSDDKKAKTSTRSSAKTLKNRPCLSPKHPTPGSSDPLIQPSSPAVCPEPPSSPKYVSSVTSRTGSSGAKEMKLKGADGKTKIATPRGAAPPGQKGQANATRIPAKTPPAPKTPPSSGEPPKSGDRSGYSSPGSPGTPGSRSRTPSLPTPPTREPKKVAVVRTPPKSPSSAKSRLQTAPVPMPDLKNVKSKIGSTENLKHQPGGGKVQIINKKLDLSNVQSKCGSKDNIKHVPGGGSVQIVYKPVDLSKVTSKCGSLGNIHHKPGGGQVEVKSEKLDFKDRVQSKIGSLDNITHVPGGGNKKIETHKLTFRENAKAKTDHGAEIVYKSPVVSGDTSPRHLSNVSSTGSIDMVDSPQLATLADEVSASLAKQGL
Structure (SMILES),Potency,"activity change, negative = inhibition"
Fc1ccc(C(OCCN2CCN(C/C=C\c3ccccc3)CC2)c2ccc(F)cc2)cc1,12.6 µM (active),–
Cc1cc(-c2ccc(N)c(C)c2)ccc1N,inactive,–
CCCCC#N,inactive,–
Clc1ccccc1,inactive,–
C=CC#N,inactive,–
Nc1ccc(Cc2ccc(N)c(Cl)c2)cc1Cl,inactive,–
CN1CCN(C(=O)O[C@@H]2c3nccnc3C(=O)N2c2ccc(Cl)cn2)CC1,inactive,–
CCNC[C@H](O)c1cccc(O)c1,inactive,–
ClCCBr,inactive,–
CC(C)(C)C(O)(CCc1ccc(Cl)cc1)Cn1cncn1 (stereo not given),inactive,–
O=C(Nc1cccc(F)c1)N1CC[C@@]2(CCCN(C(=O)Oc3ccccc3)C2)C1,inactive,–
c1ccc(N2CC[C@@]3(CCCNC3)C2)nc1,inactive,–
CC(C)CC(C)Nc1ccc(Nc2ccccc2)cc1 (stereo not given),15.8 µM (active),–
CC(C)(Cc1c[nH]c2ccc(Cl)cc12)NCCOc1ccccc1OCC1CC1,inactive,–
CC(Cl)Cl,inactive,–
Nc1ccc([N+](=O)[O-])cc1,inactive,–
Clc1cccc(Cl)c1Cl,inactive,–
C[C@]12CC[C@H](O)C[C@@H]1CC[C@H]1[C@H]2CC[C@]2(C)C(=O)CC[C@@H]12,inactive,–
N#CCCCl,inactive,–
c1ccc2c(c1)[I+]c1ccccc1-2,inactive and 39.8 µM (active),–
CC[C@@](O)(C(=O)O)c1cc2n(c(=O)c1CO)Cc1cc3ccccc3nc1-2,–,6.4% [at 11.4 µM] (inactive)
O=C1C2(Cl)C3(Cl)C4(Cl)C(Cl)(Cl)C5(Cl)C3(Cl)C1(Cl)C5(Cl)C24Cl (stereo not given),inactive and 15.8 µM (active),–
CC(=O)c1c(O)c(C)c(O)c(Cc2c(O)c3c(c(C(=O)/C=C\c4ccccc4)c2O)OC(C)(C)C=C3)c1O,15.8 µM (active) and 25.1 µM (active),–
ClC(Cl)=C(Cl)C(Cl)=C(Cl)Cl,inactive,–
c1ccc(CN2CC[C@@]3(CCCNC3)C2)cc1,inactive,–
